In PubChem BioAssay one finds composite z-score and z-score data, which are given here for 14 molecules.

The source made the active and inactive calls.

The nature of assay [1]: compounds binding Alexa647 anti-His antibody – biochemical, small-molecule microarray, 635 nm fluorescence, artefact control for SMM control protein annotation, primary screen (AID 1128).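 Further: score merges feature fluorescence with signal-to-noise for each printed compound spot.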 The following applies: higher = more signal.
For assay [2], the system named is Human papillomavirus type 1a E7 protein (residues 1-88). The experiment in a line: HPV1a E7 small-molecule binders, primary screen, biochemical, small-molecule microarray, residues 1-88, 635 nm (AID 1129). The settings on record: small-molecule microarray binding, fluorescence 635 nm; higher = more signal.
Assay [3] concerns the target Focal adhesion kinase 1 (Homo sapiens) (UniProt Q05397). The experiment in a line: PTK2 protein binding on printed compound slides – biochemical, small-molecule microarray, 635/667 nm fluorescence, BSA, DTT, primary screen (AID 1130).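 Further: composite of spot emission at 667 nm and signal to noise over triplicate slides.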 The settings on record: 635 nm fluorescence, higher = more signal.
Assay [4] deals with Fibrinogen (Alexa647-labelled). The experiment in a line: Alexa647-fibrinogen binding to printed small molecules – biochemical, small-molecule microarray, 635/667 nm fluorescence, artefact control for SMM control-protein annotation, profiling panel (AID 1131).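 Further: z-score merges 667 nm fluorescence with per-spot signal-to-noise over triplicate slides.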 The settings on record: fibrinogen-A647 binding fluorescence, higher = more signal.
Assay [5] deals with Follistatin (Homo sapiens) (UniProt P19883). Kind of assay: FST protein binding to printed compounds – biochemical, small-molecule microarray, 635/667 nm fluorescence, primary screen (AID 1132). The following applies: 635 nm fluorescence, higher = more signal.
Follistatin (Homo sapiens), sequence (P19883 whole entry, looked up): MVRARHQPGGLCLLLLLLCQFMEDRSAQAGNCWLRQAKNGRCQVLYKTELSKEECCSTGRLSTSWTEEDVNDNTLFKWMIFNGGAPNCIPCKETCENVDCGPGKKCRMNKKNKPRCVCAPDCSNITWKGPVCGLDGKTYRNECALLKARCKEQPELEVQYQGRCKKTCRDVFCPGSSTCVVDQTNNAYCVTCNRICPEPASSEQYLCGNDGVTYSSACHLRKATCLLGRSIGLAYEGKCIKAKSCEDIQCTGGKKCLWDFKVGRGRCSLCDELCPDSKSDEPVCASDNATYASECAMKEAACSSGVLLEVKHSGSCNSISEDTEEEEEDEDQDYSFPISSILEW
In assay [6] the target is Fibroblast growth factor 2 (Homo sapiens) (UniProt P09038). Kind of assay: basic fibroblast growth factor binding to printed compounds – biochemical, small-molecule microarray, 635/667 nm fluorescence, primary screen (AID 1133). The settings on record: FGF2, fluorescence 635/667, higher = more signal.
Fibroblast growth factor 2 (Homo sapiens), sequence (P09038 whole entry, looked up): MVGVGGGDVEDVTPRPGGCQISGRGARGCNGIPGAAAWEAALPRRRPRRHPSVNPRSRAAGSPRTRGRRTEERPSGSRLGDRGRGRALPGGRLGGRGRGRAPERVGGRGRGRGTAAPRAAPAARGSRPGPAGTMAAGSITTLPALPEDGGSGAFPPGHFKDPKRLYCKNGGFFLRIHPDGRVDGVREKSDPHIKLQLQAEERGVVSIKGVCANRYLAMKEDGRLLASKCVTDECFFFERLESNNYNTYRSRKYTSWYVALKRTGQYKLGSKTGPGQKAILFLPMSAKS
Assay [7] in a line: JC-1 mitochondrial potential readout, lung cancer cells – cell-based, A549, JC-1 fluorescence, basal, 24 h, 100 nL, profiling panel (AID 1138).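 Further: A549 lung adenocarcinoma cells under basal conditions with no added stimulus; test concentration not given here.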 The following applies: higher = more signal.
For the next assay, the system named is Lefty1. The experiment in a line: Lefty1 protein binding to printed compounds – biochemical, small-molecule microarray, 635/667 nm fluorescence, primary screen (AID 1139). The settings on record: fluorescence 635/667, higher = more signal.
Assay [8] concerns wheat germ agglutinin (Triticum aestivum), Alexa647-labelled. Kind of assay: Alexa647-WGA lectin binding to printed small molecules – biochemical, small-molecule microarray, 635/667 nm fluorescence, artefact control for SMM control-protein annotation, profiling panel (AID 1140).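 Further: score merges 667 nm feature emission with signal to noise over triplicate slides.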 The settings on record: WGA-A647 binding, 635 nm fluorescence, higher = more signal.
For assay [9], the target named is Luciferin 4-monooxygenase (Photinus pyralis) (UniProt P08659). Kind of assay: inhibition of purified Photinus pyralis luciferase – biochemical, luminescence, purified enzyme, 2006 set, primary screen (AID 1141).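 Further: cell-free assay with purified firefly luciferase at 100 ng per well in PBS; test concentration not given here.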 The following applies: purified firefly luciferase, SteadyGlo luminescence, 30 min; higher = more signal, called active from +8 up or from −8 down.
Luciferin 4-monooxygenase (Photinus pyralis), sequence (P08659 whole entry, looked up): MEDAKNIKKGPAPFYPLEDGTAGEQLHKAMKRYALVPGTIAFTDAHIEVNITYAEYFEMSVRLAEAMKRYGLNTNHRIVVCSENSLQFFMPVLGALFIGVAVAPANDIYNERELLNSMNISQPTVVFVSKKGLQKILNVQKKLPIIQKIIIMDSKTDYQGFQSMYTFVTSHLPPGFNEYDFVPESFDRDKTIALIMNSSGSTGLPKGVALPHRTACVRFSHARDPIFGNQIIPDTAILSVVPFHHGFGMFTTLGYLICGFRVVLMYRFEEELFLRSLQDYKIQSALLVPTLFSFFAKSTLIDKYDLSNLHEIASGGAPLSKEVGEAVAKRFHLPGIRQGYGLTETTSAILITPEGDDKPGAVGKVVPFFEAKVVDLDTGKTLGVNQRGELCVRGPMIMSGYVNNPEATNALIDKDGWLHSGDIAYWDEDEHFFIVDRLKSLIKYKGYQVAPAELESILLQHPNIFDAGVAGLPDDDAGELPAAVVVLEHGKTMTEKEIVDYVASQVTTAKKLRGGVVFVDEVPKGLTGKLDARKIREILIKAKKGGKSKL

Focal adhesion kinase 1 (Homo sapiens), sequence (Q05397 whole entry, looked up): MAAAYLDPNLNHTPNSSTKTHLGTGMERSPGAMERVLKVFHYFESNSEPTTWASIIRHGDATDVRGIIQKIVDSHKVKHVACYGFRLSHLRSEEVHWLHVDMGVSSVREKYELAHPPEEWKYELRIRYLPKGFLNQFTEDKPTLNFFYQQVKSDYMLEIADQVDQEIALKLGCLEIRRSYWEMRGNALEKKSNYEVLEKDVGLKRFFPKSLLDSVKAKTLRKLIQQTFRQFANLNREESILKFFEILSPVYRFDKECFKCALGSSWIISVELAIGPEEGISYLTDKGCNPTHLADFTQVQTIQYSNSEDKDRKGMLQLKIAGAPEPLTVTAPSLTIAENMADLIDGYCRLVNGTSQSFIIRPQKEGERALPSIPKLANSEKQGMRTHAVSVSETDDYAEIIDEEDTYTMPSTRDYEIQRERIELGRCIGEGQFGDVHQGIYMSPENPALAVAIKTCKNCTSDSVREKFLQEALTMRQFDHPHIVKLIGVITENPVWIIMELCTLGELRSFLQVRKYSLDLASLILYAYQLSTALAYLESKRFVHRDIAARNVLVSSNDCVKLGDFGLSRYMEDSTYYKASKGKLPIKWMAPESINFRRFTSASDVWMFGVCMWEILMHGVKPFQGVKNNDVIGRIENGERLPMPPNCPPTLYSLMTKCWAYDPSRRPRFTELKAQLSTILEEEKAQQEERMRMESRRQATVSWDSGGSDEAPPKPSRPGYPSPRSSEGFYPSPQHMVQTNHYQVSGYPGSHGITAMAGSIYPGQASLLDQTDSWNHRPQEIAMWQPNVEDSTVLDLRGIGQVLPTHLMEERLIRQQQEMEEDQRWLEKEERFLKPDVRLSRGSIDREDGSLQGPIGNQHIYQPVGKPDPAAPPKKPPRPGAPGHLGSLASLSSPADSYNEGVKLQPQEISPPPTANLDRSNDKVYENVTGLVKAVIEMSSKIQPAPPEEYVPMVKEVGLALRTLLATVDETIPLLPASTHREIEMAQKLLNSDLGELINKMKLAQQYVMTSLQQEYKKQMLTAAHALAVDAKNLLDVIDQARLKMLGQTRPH

Take `CCOC(=O)C1=NO[C@]2(C=C(Br)C3(OCCCO3)[C@H]3O[C@H]32)C1`: the composite z-score is -0.765 in [1]; -0.57 in [2]; -0.428 in assay [3]; 0.185 in assay [4]; -0.599 in assay [5]; -0.285 in [6]. In addition, the composite z-score in the assay with Lefty1 is -0.168; in assay [8], 0.513. In addition, the z-score in [7] was -0.242; in assay [9] it was 0.163 (inactive).

Turning to `O=C1[C@H]2[C@H]3[C@H](O)[C@H](O)CC(=NOCc4ccccc4)[C@@H]3CC[C@H]2C(=O)N1c1ccc(F)cc1F`, the composite z-score in assay [1] is -0.0523; in assay [2], -0.406; in assay [3], 0.757; in assay [4], 0.416; in assay [5] it was 0.072; in [6], 0.359. The composite z-score in the assay on Lefty1 is -0.0459; in [8], -0.141. Also, the z-score was -0.332 in assay [7] and 0.0336 (inactive) in assay [9].

On to `O=C1C[C@@H](O)[C@@H](O)[C@@H]2[C@@H]3C(=O)N(C[C@@H]4CCCO4)C(=O)[C@@H]3CC[C@@H]12`, for which the composite z-score in assay [1] came out at 0.318; in [2], 0.476; in assay [3], 0.181; in [4], 0.517; in assay [5] it was 0.848; in [6], 0.657. Also, the composite z-score was found to be 0.42 in the assay on Lefty1 and 0.208 in assay [8]. Further, the z-score was 0.52 in assay [7] and -0.658 (inactive) in assay [9].

Take `O=C(NN=C1C[C@@H](O)[C@@H](O)[C@@H]2[C@@H]3C(=O)N(C4CCCCC4)C(=O)[C@@H]3CC[C@H]12)OCc1ccccc1`: the composite z-score in assay [1] was -0.156; in assay [2] it was -0.387; in assay [3], -0.132; in [4], -0.195; in [5], -0.516; in assay [6] it was -0.443. Also, the composite z-score is -0.422 in the assay with Lefty1 and 0.505 in assay [8]. Also, the z-score in assay [7] was 0.293; in assay [9], -0.0704 (inactive).

As to `CC(CCN1CCCCc2nc(C)c(C)cc21)=NOC[C@@H](C)[C@H](OCc1ccccc1)C(C)C`, the composite z-score was 1.59 in assay [1]; -0.824 in assay [2]; -0.0923 in [3]; -2.81 in assay [4]; -2.3 in assay [5]; -0.84 in assay [6]. Also, the composite z-score with Lefty1 is -0.795; in assay [8], -0.614. Moreover, the z-score is 0.37 in assay [7] and -0.486 (inactive) in assay [9].

For `CC(C)=NOC[C@@H](C)[C@H](OCc1ccccc1)C(C)C`, the composite z-score in assay [1] was 0.164; in assay [2] it was -1.56; in assay [3] it was -0.15; in [4], -0.22; in assay [5] it was -0.476; in assay [6] it was -0.229. Also, the values for the composite z-score (in the assay on Lefty1; in assay [8]) were -0.458 and -0.351, respectively. Also, the z-score was -0.375 in [7] and -1.4 (inactive) in [9].

Consider `CCOC(=O)[C@H](Cc1ccccc1)NC(=O)CCC1CC(OC(=O)NCc2cccc3ccccc23)CC2(CCCC(COC(=O)NCCC(C)C)O2)O1` (stereo not given in full), for which the composite z-score is 0.603 in assay [1]; -0.431 in assay [2]; -0.225 in assay [3]; 0.604 in [4]; 0.123 in assay [5]; -0.278 in assay [6]. In addition, the composite z-score with Lefty1 was 0.129; in assay [8] it was 0.757. For the same molecule, the figures for the z-score in assay [7] and in assay [9] were -0.0858 and 0.871 (inactive), respectively.

On to `C[C@@H](c1ccccc1)N1C(=O)[C@H]2[C@H]3[C@H](O)[C@H](O)CC(=NO[C@@H]4O[C@H](CO)[C@@H](O)[C@H](O)[C@H]4O)[C@H]3CC[C@H]2C1=O`, for which the composite z-score in assay [1] was 0.746; in assay [2] it was 0.76; in assay [3] it was -0.0492; in assay [4] it was 0.318; in assay [5], 0.656; in [6], 0.444. In addition, the composite z-score in the assay on Lefty1 amounted to 0.554; in assay [8], 0.0795. The z-score is 0.296 in assay [7] and 0.491 (inactive) in assay [9].

For `CO[C@H]1COC(=O)CC=C[C@@H](C)[C@H](OC)COC(=O)[C@@H]2CCCN2C(=O)CC=C[C@@H]1C`, the composite z-score in assay [1] was 0.118; in assay [2], -0.834; in assay [3], -0.145; in assay [4], -1.02; in assay [5], 1.39; in assay [6] it was 1.01. The composite z-score in the assay with Lefty1 is 1.57; in assay [8], -0.483. For the same molecule, the z-score in assay [7] is 0.0624; in [9] it was -0.813 (inactive).

As for `CCCCc1nc2c(c3c1C[C@H](C)OC3)CN(CCOc1ccccc1)CC2`, the composite z-score is 0.818 in [1]; 0.334 in [2]; -0.117 in assay [3]; 0.75 in [4]; 0.766 in [5]; 0.913 in [6]. Further, the results for the composite z-score (with Lefty1; in assay [8]) were 1.23 and 0.38, respectively. In addition, the z-score is 3.89 in assay [7] and -1.94 (inactive) in assay [9].

As to `O=c1n(-c2ccccc2)c(=O)n2n1CC[C@@H]1C(=NOCc3ccccc3)[C@H]3O[C@H]3[C@@H](O)[C@@H]12`, the composite z-score in assay [1] was 0.103; in assay [2] it was -0.0945; in assay [3] it was 0.0844; in [4] it was -0.468; in [5] it was 0.265; in assay [6], 0.373. For the same molecule, the composite z-score in the assay with Lefty1 worked out at 0.293; in [8], 0.0398. Moreover, the figures for the z-score in assay [7] and in [9] were 0.397 and 0.0189 (inactive), respectively.

For the molecule `CC(C)CON=C1C[C@@H](O)[C@@H](O)[C@@H]2[C@@H]3C(=O)N(C[C@@H]4CCCO4)C(=O)[C@@H]3CC[C@@H]12`, the composite z-score is 0.0488 in [1]; -0.0845 in assay [2]; 0.348 in assay [3]; 0.222 in assay [4]; -0.341 in [5]; -0.0796 in assay [6]. The composite z-score with Lefty1 was -0.399; in [8], 0.561. Moreover, the z-score was 0.221 in assay [7] and 0.141 (inactive) in [9].

In the case of `CC(CCN1CCCCc2nc(C)c(C)cc21)=NO[C@H](C)c1cn([C@H](CO)Cc2ccccc2)nn1`, the composite z-score was 0.566 in assay [1]; -0.556 in assay [2]; -0.0044 in assay [3]; 0.339 in assay [4]; 0.965 in [5]; 1.01 in [6]. Besides, the composite z-score is 1.08 in the assay with Lefty1 and -0.154 in assay [8]. The figures for the z-score in assay [7] and in assay [9] were 0.0726 and -1.09 (inactive), respectively.

In the case of `C[C@@H]1NC(=O)[C@@H](C)COC(=O)[C@H](C)NC(=O)[C@@H](C)COC1=O`, the composite z-score in assay [1] was 1.08; in assay [2], 0.922; in assay [3] it was 0.0556; in assay [4] it was -0.0769; in assay [5], 0.172; in assay [6] it was 1.21. Further, the composite z-score was 0.389 in the assay on Lefty1 and -0.137 in assay [8]. The z-score was -0.323 in [7] and 0.254 (inactive) in assay [9].
